These results are taken from PubChem BioAssay AID2330 (Broad Institute, 2010).

Broadly, the inhibition is the relative decrease from the control value, in per cent.

Molecules are shown by their SMILES. In all, about 37,000 compounds went through this assay and about 2,800 (7.6%) were called active. Not shown: some 1% with an inconclusive outcome. The entries come from a sample that favours actives as a whole. Unmarked numbers belong to inactive results. Cut-off read from the data, not from the text of the source: active = inhibition above about 80%; inconclusive = no clear call, values can overlap the other calls; inactive = below that.

This assay in a line: NOMO-1 AML cell viability reduction, primary screen, STK33 inhibitor project, CellTiter-Glo luminescence (AID 2330). To be noted: NOMO-1 AML viability, 72 h, active compounds read high, concentration not given here. (In ATP-based viability assays light output follows the ATP content of the culture.)
With `C[C@H]1CN([C@@H](C)CO)C(=O)Cc2cc(NC(=O)Nc3ccc(F)cc3)ccc2O[C@H]1CN(C)S(=O)(=O)c1ccc(F)cc1`, the inhibition was 126% (active).
In the case of `N#C/C(=C\c1ccc(O)c(O)c1)C(=O)NCc1ccccc1`, the inhibition is 133% (active).
As to `C[C@@H]1CN([C@@H](C)CO)C(=O)Cc2cc(NC(=O)Nc3ccc4c(c3)OCO4)ccc2O[C@@H]1CN(C)C(=O)Nc1ccc2c(c1)OCO2`, the inhibition was 9.09%.
`Cc1noc(C)c1NC(=O)Nc1ccc2c(c1)CC(=O)N([C@@H](C)CO)C[C@H](C)[C@@H](CN(C)CC1CCCCC1)O2`: the inhibition was 46.5%.
As for `O=C(Nc1ccccc1)Nc1cc(C2CC2)nn1-c1ccccc1`, the inhibition was 16.4%.
`Cc1cc(=O)[nH]c(SCc2cn3c(C)cc(C)nc3n2)n1`: the inhibition was -6.02%.
The result for `Cc1ccnc(NC(c2cccc([N+](=O)[O-])c2)c2ccc3ccc(C)nc3c2O)c1` (stereo unspecified) reads 101% (active); that for `C[C@@H]1CN([C@H](C)CO)C(=O)c2cccc(NC(=O)c3nc4ccccc4s3)c2O[C@H]1CN(C)S(=O)(=O)c1ccc(Cl)cc1`, 61.5%.
With `C[C@H](CO)N1C[C@H](C)[C@H](CN(C)CC2CCCCC2)Oc2ccc(NC(=O)CCCCCC(=O)Nc3ccccc3N)cc2CC1=O`, the inhibition was 141% (active).
Consider `c1ccc2[nH]c(CSc3nc4ccccc4[nH]3)nc2c1`, for which the inhibition was 6.35%.
The result for `C[C@@H]1CN([C@H](C)CO)C(=O)c2cc(NC(=O)Cc3cn(C)c4ccccc34)ccc2O[C@H]1CN(C)S(C)(=O)=O` reads 15.5%; that for `COc1cc(NC(=O)COc2cc(C)c(Br)c(C)c2)c(OC)cc1Cl`, 6.99%; that for `CC(C)NC(=O)Nc1cccc2c1O[C@H](CN(C)S(=O)(=O)c1ccccc1)[C@@H](C)CN([C@@H](C)CO)C2=O`, 6.74%.
Consider `O=C1c2ccccc2S(=O)c2ccccc2S(=O)(=O)N1Cc1ccccc1` (stereo unspecified), for which the inhibition is 117% (active).
The result for `C[C@@H]1CN([C@H](C)CO)C(=O)c2cc(NC(=O)C3CC3)ccc2O[C@@H]1CN(C)C` reads -2.07%; that for `C[C@H]1CN([C@@H](C)CO)C(=O)Cc2cc(NC(=O)Nc3cccc4ccccc34)ccc2O[C@@H]1CN(C)S(C)(=O)=O`, 0.688%; that for `N=c1n(CC(=O)c2ccc(Cl)c(Cl)c2)c2ccccc2n1Cc1ccccc1`, 92.6% (active).
For the compound `Cc1cc(=O)[nH]c(SCC(=O)Nc2cccc3ccccc23)n1`, the inhibition is -1.97%.
For `Cc1noc(C)c1NC(=O)Nc1ccc2c(c1)C(=O)N([C@H](C)CO)C[C@H](C)[C@H](CN(C)Cc1ccc(Oc3ccccc3)cc1)O2`, the inhibition was 30%.
For the compound `COC(=O)c1cc(OC)c(OC)cc1NC(=O)c1cc(-c2ccc(C)o2)nc2ccccc12`, the inhibition is 92.8% (active).
With `C[C@@H]1CN([C@@H](C)CO)C(=O)c2cccc(NC(=O)c3cnccn3)c2O[C@H]1CN(C)S(=O)(=O)c1cccs1`, the inhibition is 9.49%.
For `C[C@@H]1CN([C@H](C)CO)C(=O)Cc2cc(NC(=O)Nc3ccc(C(F)(F)F)cc3)ccc2O[C@H]1CN(C)Cc1ccc(-c2ccccc2)cc1`, the inhibition was 128% (active).
The result for `C[C@@H]1CN([C@H](C)CO)C(=O)c2cccc(NC(=O)CCCCCC(=O)Nc3ccccc3N)c2O[C@@H]1CN(C)C(=O)Nc1ccccc1` reads 7.63%.
Turning to `COCc1nc2c([nH]1)C(c1ccccc1COc1ccc(Cl)cc1)C(C#N)=C(N)O2` (stereo unspecified), the inhibition is 111% (active).
Turning to `CCn1c(SCC(=O)c2ccc(OC)cc2)nnc1-c1ccc(Cl)cc1Cl`, the inhibition is -7.21%.
The result for `C[C@H]1CN([C@@H](C)CO)C(=O)Cc2cc(NS(=O)(=O)c3ccc(Cl)cc3)ccc2O[C@@H]1CN(C)S(=O)(=O)c1ccccc1` reads 48.5%; that for `COc1ccc(NC(=O)N(C)C[C@@H]2Oc3ccc(NC(=O)CCCN(C)C)cc3CC(=O)N([C@H](C)CO)C[C@H]2C)cc1`, -16.5%; that for `Cc1noc(C)c1S(=O)(=O)Nc1ccc2c(c1)C(=O)N([C@@H](C)CO)C[C@@H](C)[C@H](CN(C)Cc1ccc(-c3ccccc3)cc1)O2`, 20.3%.
On to `O=C(Nc1cccnc1)c1cc2c(s1)-c1ccccc1CC2`, for which the inhibition was 108% (active).
As for `Cc1ccc(NC(=O)C2C3C=CC(C3)C2C(=O)O)cc1` (stereo unspecified), the inhibition is -5.27%.
Consider `Cc1noc(C)c1S(=O)(=O)Nc1cccc2c1O[C@H](CN(C)Cc1ccc(C(F)(F)F)cc1)[C@H](C)CN([C@@H](C)CO)C2=O`, for which the inhibition was 11.5%.
The result for `C[C@H](CO)N1C[C@H](C)[C@@H](CN(C)C(=O)Nc2ccccc2)Oc2ccc(N(C)C)cc2C1=O` reads 14.4%; that for `C[C@@H]1CN([C@H](C)CO)C(=O)c2cc(NS(=O)(=O)c3ccc(F)cc3)ccc2O[C@@H]1CN(C)C(=O)Nc1cccc2ccccc12`, 15.5%; that for `C[C@@H]1CN([C@H](C)CO)C(=O)c2cc(NC(=O)Cn3cnnn3)ccc2O[C@@H]1CN(C)Cc1ccc(C(F)(F)F)cc1`, 21.9%.
In the case of `C[C@@H]1CN([C@H](C)CO)C(=O)c2cccc(NC(=O)Nc3ccccc3)c2O[C@H]1CN(C)Cc1ccccc1`, the inhibition is 75.5%.
As to `C[C@@H]1CN([C@@H](C)CO)C(=O)c2cc(NS(=O)(=O)c3ccccc3)ccc2O[C@H]1CN(C)CC1CCCCC1`, the inhibition is -8.05%.
With `COc1cc(C2OC(c3ccc(O)c(OC)c3)C(C)(O)C2C)ccc1O` (stereo unspecified), the inhibition is 119% (active).
The result for `CCOC(=O)c1cnc2cc(C(F)(F)F)ccc2c1N1CCCCCC1` reads 13.2%; that for `Cc1ccc(S(=O)(=O)N(C)C[C@H]2Oc3ccc(NC(=O)CCCCCC(=O)Nc4ccccc4N)cc3C(=O)N([C@H](C)CO)C[C@H]2C)cc1`, 19.8%; that for `C[C@H]1CN([C@@H](C)CO)C(=O)c2cc(NC(=O)Nc3ccccc3)ccc2O[C@@H]1CN(C)C(=O)Nc1ccccc1`, 6.27%.
Regarding `N#Cc1cccc(CSc2nnc(CCCO)n2-c2ccccc2)c1`, the inhibition was -3.86%.
Regarding `CC(C)NC(=O)N(C)C[C@H]1Oc2c(NS(=O)(=O)c3ccc(Cl)cc3)cccc2C(=O)N([C@@H](C)CO)C[C@H]1C`, the inhibition is 12.1%.
In the case of `O=C(CSc1nnc(-c2ccncc2)n1-c1ccccc1)Nc1ccc(Cl)c(Cl)c1`, the inhibition was 33.8%.
Take `C[C@H]1CN([C@@H](C)CO)C(=O)Cc2cc(NS(=O)(=O)c3ccc(F)cc3)ccc2O[C@H]1CN(C)Cc1ccc(C(F)(F)F)cc1`: the inhibition was 34.1%.
Consider `O=C(c1ccc(Cl)cc1)n1c(=O)oc2cc(Cl)ccc21`, for which the inhibition was 132% (active).
Take `Cc1ccc(S(=O)(=O)Nc2ccc3c(c2)CC(=O)N([C@@H](C)CO)C[C@H](C)[C@H](CN(C)Cc2ccccc2)O3)cc1`: the inhibition was 26%.
